Most compounds without a hit are left out; they make up all but 32% or so of the library.
PostGolgi yeast: growth inhibition of a yeast mutant, post-Golgi transport screen; AID 739; inhibition, % at 10 µM; 0.9% of 98,000 active; post-Golgi transport phenotypic cell assay;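 note: yeast cells grown in 1536-well plates; yeast grown about 18 h at 30C before absorbance read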
PostGolgi ctrl: yeast control strain growth, post-Golgi counter-screen | AID 738 | efflux-deficient yeast background strain, growth absorbance A615, 16 h | inhibition, % at 10 µM | 5% of 98,000 active
CYP2C9 inhib: human CYP2C9 inhibition; P11712; CYP2C9 Supersomes, luciferin-H conversion, luminescence; inhibition, % at 5 µM; 20% of 96,000 active;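 active = blocking of liver enzyme CYP2C9 beyond about 50% at 5 µM, limit read from the data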
Target sequence (P11712 whole entry, looked up): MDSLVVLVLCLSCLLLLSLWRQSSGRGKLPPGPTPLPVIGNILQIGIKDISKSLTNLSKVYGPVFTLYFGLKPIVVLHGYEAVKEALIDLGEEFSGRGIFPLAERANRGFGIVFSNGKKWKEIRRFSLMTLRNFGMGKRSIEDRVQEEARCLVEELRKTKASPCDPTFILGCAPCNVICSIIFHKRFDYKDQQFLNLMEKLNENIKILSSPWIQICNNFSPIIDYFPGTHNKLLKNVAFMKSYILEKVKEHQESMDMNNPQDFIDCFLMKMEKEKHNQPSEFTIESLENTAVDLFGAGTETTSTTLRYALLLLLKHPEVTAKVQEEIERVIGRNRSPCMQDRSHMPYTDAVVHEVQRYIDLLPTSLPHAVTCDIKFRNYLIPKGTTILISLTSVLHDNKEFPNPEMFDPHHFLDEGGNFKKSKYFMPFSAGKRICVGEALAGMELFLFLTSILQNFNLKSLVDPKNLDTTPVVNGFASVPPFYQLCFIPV
CYP2C9 act: increases human cytochrome P450 2C9 activity | activation factor at 5 µM | 1.4% of 96,000 active | P11712 | recombinant CYP2C9, luciferin-H conversion, luminescence; stronger effect = higher value; factor 1 = untreated enzyme, 0 = blocked | AID 1024;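 active = activation factor of 2 or more for CYP2C9 at a 5 µM dose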;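 note: 0 = sulfaphenazole-blocked wells and 1 = vehicle-only wells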
CYP2C19 inhib: human CYP2C19 inhibition | CYP2C19 Supersomes, luciferin-H EGE luminescence, 30 min | inhibition, % at 5 µM | P33261 | 21% of 96,000 active;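 active = CYP2C19 inhibition above a set limit at 5 µM in the primary screen, cut at about 50% in these data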;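 note: plate controls were negative control wells for no effect and 2.5 mM tranylcypromine positive control for full effect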
CYP2C19 activ: cytochrome P450 2C19 (human) activation; recombinant CYP2C19, luciferin-H EGE luminescence; stronger effect = higher value; 0 = fully inhibited enzyme, 1 = untreated enzyme; activation factor at 5 µM; 96,000 tested, under 10 active; AID 1025;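 active = activation factor of at least 2 at 5 µM in the primary screen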;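 note: 0 = wells with 2.5 mM tranylcypromine and 1 = vehicle-only wells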
Starred values were filed as active, the others as inactive; / = no result shown. Cut-off read from the data, not from the text of the source, unless noted: active = inhibition above about 30%; inactive = the rest.

SMILES	PostGolgi yeast	PostGolgi ctrl	CYP2C9 inhib	CYP2C9 act	CYP2C19 inhib	CYP2C19 activ
Nc1ccc(S(=O)(=O)c2ccc(Cl)cc2)cc1	-1	11	-274	3.7*	86*	0.1
COc1ccc(C)cc1NC(=O)CN1CCN(c2ccccc2F)CC1	0	38*	34	0.7	70*	0.3
Cc1csc(NC(=O)CSc2nnc3c4ccccc4nc(C(C)(C)C)n23)n1	-9	12	21	0.8	11	0.9
Cc1ccc(Nc2nc(CSc3nnnn3C)cs2)cc1	4	12	-177	2.8*	70*	0.3
CC(C)Cn1c(Cc2ccccc2)n[nH]c1=S	-17	-4	-23	1.2	40	0.6
COC(=O)CSc1nnc(-c2sc3cc(OC)ccc3c2Cl)n1C	1	13	-4	1	56*	0.4
Cc1nn(CC(O)Cn2c3c(c4ccccc42)CCN(C)C3=O)c(C)c1Br (stereo not drawn)	-8	43*	81*	0.2	91*	0.1
c1ccc(-c2csc(Cc3nnc4n3CCCCC4)n2)cc1	-5	-4	6	0.9	24	0.8
O=C(CCCSc1nnc(-c2cccs2)n1CC1CCCO1)c1ccccc1 (stereo not drawn)	16	3	69*	0.3	73*	0.3
Cc1cccc(NC(=O)c2cccc(NS(=O)(=O)c3ccc(Cl)cc3)c2)c1	-2	-7	97*	0	99*	0
CC1CCc2c(sc(NC(=O)CN3CCN(C(=O)c4ccco4)CC3)c2C#N)C1 (stereo not drawn)	15	28	6	0.9	10	0.9
O=C(CSC1=NCCS1)Nc1ccc(S(=O)(=O)NC2CCCCC2)cc1	-3	3	56*	0.4	24	0.8
COc1ccc(/C=N/NC(=O)CCn2c3ccccc3c3ccccc32)cc1O	-6	26	97*	0	94*	0.1
O=C(NN1C(=O)c2ccccc2C1=O)C1CCCCC1	7	-13	5	1	12	0.9
COc1cc(C(=O)NCc2ccco2)c(Br)c(OC)c1OC	-5	7	-13	1.1	39	0.6
CCOC(=O)c1cnc(SCC(=O)Nc2cc(C(F)(F)F)ccc2N2CCOCC2)nc1N	-11	-12	5	1	4	1
COc1cc(Cl)cc(C2NC(=O)NC(C)=C2C(C)=O)c1OCC(=O)O (stereo not drawn)	3	20	7	0.9	-14	1.1
O=C(NCc1cccs1)c1cc2ccccc2o1	4	3	18	0.8	56*	0.4
Cc1ccsc1/C=N/NC(=O)CSCc1ccc(Cl)cc1	-8	15	22	0.8	51*	0.5
CCOC(=O)c1c(C)n(OCc2ccccc2)c2ccc3nonc3c12	3	12	60*	0.4	-3	1
COc1cc2c(cc1OC)-c1cc(N3CCCCCC3)nc(=O)n1CC2	1	6	31	0.7	-2	1
COc1ccc(/C(O)=C2/C(=O)C(=O)N(CCCN(C)C)C2c2cccnc2)cc1 (stereo not drawn)	/	/	-2	1	-1	1
CCOc1ccc(S(=O)(=O)NC(C)(C)C)cc1-c1nc2c(C(C)(C)C)nn(C)c2c(=O)[nH]1	7	7	66*	0.3	22	0.8
COc1ccc(-c2nc(N)ncc2-c2csc(C)n2)c(O)c1	-5	4	3	1	87*	0.1
Clc1ccc(CSc2nc3ccncc3[nH]2)cc1	7	9	89*	0.1	98*	0
SMILES	PostGolgi yeast	PostGolgi ctrl	CYP2C9 inhib	CYP2C9 act	CYP2C19 inhib	CYP2C19 activ
CCCCC(CC)CNC(=O)C1CCCN(S(=O)(=O)c2cnc[nH]2)C1 (stereo not drawn)	-1	7	93*	0.1	100*	0
CC1(C)CC2(CCO1)CNC(=O)O2 (stereo not drawn)	5	23	1	1	-10	1.1
COc1cc(CSc2ncn[nH]2)c(OC)cc1CSc1ncn[nH]1	3	10	-2	1	62*	0.4
COC(=O)c1nn(-c2ccc(Cl)cc2)c(=O)cc1Sc1ccccn1	2	1	4	1	11	0.9
O=C(CSc1nnnn1-c1ccc(O)cc1)Nc1cccc(S(=O)(=O)N2CCCC2)c1	10	18	38	0.6	93*	0.1
COc1cccc(C(=O)N2CCN(Cc3ccc4c(c3)OCO4)CC2)c1OC	-2	17	-20	1.2	9	0.9
CCOC(=O)C(O)(CCC(O)(C(=O)OCC)C(=O)OCC)C(=O)OCC	-4	5	-4	1	19	0.8
CC(C)(C)C1CCc2c(sc(N)c2C(N)=O)C1 (stereo not drawn)	-7	-1	47	0.5	63*	0.4
Cc1nn(CC(=O)Nc2ccc(Cl)cn2)c(C)c1[N+](=O)[O-]	2	-3	-6	1.1	48	0.5
O=C(CN1C(=O)NC2(CCCCCCC2)C1=O)N1CCOCC1	9	7	-12	1.1	-4	1
CCN=C1SC(CC(=O)NC(N)=O)C(=O)N1CC (stereo not drawn)	-3	8	-13	1.1	3	1
COc1ccccc1NC(=O)C(CC=C(Cl)Cl)C(C)=O (stereo not drawn)	13	7	11	0.9	37	0.6
Cc1cc(C)c(S(=O)(=O)c2ccccc2)c(OC(=O)c2c(Cl)cc(Cl)cc2Cl)n1	23	15	44	0.6	53*	0.5
Cc1ccc(S(=O)(=O)Cn2nnnc2CN2CCCC3(CCCCC3)C2)cc1	-3	23	83*	0.2	93*	0.1
O=S(=O)(c1ccc(NCCc2c[nH]c3ccccc23)nc1)N1CCOCC1	3	13	28	0.7	51*	0.5
Cc1cc(NC(=O)C2CCCCC2)n(-c2nc3ccccc3[nH]2)n1	1	12	71*	0.3	31	0.7
C(=N\n1cnnc1)/c1ccc(N2CCOCC2)s1	1	-3	19	0.8	60*	0.4
CCNC(=O)CC1SC(=Nc2ccc(C)cc2)N(CC)C1=O (stereo not drawn)	5	1	27	0.7	53*	0.5
O=C(Nc1ccccc1)N1CCN2C(=O)c3ccccc3C12c1ccccc1 (stereo not drawn)	-6	4	96*	0	93*	0.1
CCOc1ccc(Cn2c(O)cc(=O)[nH]c2=O)cc1	16	1	/	/	/	/
COc1ccc(OC)c2c(C)cc(N3CCN(C(=O)c4ccc(F)cc4)CC3)nc12	15	23	19	0.8	3	1
Cc1noc(C(=O)Nc2sc3c(c2C#N)CCC3)c1Cl	-6	7	37	0.6	10	0.9

Screening data deposited in PubChem BioAssay by several laboratories.
